Experimental data as given in the supplement of paper PMC10646978.
± gives the standard deviation.

Legend:
Conditions in all cases: modulator concentration 10 µM
[1] = tested on: RAW-Dual (murine macrophage reporter line); assay: NF-kB reporter (SEAP) activity fold change vs agonist alone; higher = enhanced NF-kB activity
Procedure, shortened: (§1)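 Compound reached 10 μM final in each well by pin transfer, onto RAW-Dual murine macrophage reporter cells seeded at 50 000 per well in 384-well plates. After 1 hour at 37 °C, the cells were stimulated overnight with a PRR agonist. SEAP in the supernatant was read with QUANTI-Blue at 620 nm absorbance for NF-κB, and Lucia luciferase was read with QUANTI-Luc luminescence for IRF. Each signal was turned into fold change against the mean agonist-only control on the same plate, and two replicate plates were averaged with propagated errors.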

[2] = tested on: RAW-Dual (murine macrophage reporter line); assay: IRF reporter (Lucia luciferase) activity fold change vs agonist alone; higher = enhanced IRF activity
Procedure, shortened: as §1

[3] = tested on: RAW-Dual (murine macrophage reporter line); assay: viability score (confluency relative to resting cells, overnight) (fraction); higher = more viable, active = viable (0.7 or more)
Procedure, shortened: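 Compound was added at a final 10 μM to RAW-Dual macrophages in 384-well plates and left overnight. Confluency was imaged with IncuCyte, and two masks were generated in IncuCyte software over all imaged wells. Each viability score is confluency relative to resting cells, and a compound met the cutoff only when both masks were above 70% of resting cells.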

[4] = agonist: CpG ODN 1826 0.5 ug/mL

| SMILES | NF-kB reporter [1, 4] | NF-kB reporter ([1]; agonist: LPS 0.1 ug/mL) | NF-kB reporter ([1]; agonist: MPLA […]) | IRF reporter ([2]; agonist: 3'3'-cGAMP 10 ug/mL) | IRF reporter ([2]; agonist: LPS 0.1 ug/mL) | IRF reporter ([2]; agonist: MPLA […]) | viability score [3] |
| --- | --- | --- | --- | --- | --- | --- | --- |
| CN(C/C=C/C#CC(C)(C)C)Cc1cccc2ccccc12.Cl | 1.15 ± 0.054 | 0.905 ± 0.072 | 0.913 ± 0.049 | 1.07 ± 0.068 | 0.817 ± 0.14 | 0.885 ± 0.19 | 0.702 (active) |
| Cc1cc(-c2ccccc2)nnc1NCCN1CCOCC1.Cl.Cl | 1.19 ± 0.28 | 1.04 ± 0.1 | 1 ± 0.073 | 0.966 ± 0.049 | 1.28 ± 0.14 | 1.27 ± 0.12 | 0.989 (active) |
| O=C1NC(=O)c2c1cc1ccccc1c2-c1ccccc1 | 0.996 ± 0.18 | 0.979 ± 0.077 | 0.952 ± 0.15 | 0.887 ± 0.031 | 1.2 ± 0.2 | 1.35 ± 0.3 | 0.998 (active) |
| COCCOC(=O)C1=C(C)NC(C)=C(C(=O)OC/C=C/c2ccccc2)C1c1cccc([N+](=O)[O-])c1 (centres undefined) | 0.743 ± 0.078 | 0.787 ± 0.037 | 0.938 ± 0.09 | 1 ± 0.057 | 1.18 ± 0.088 | 1.17 ± 0.1 | 1.01 (active) |
| NCCNc1ccc(NCCN)c2c1C(=O)c1ccncc1C2=O.O=C(O)/C=C\C(=O)O.O=C(O)/C=C\C(=O)O | 0.917 ± 0.04 | 1 ± 0.085 | 1.13 ± 0.066 | 1.02 ± 0.049 | 1.36 ± 0.29 | 1.66 ± 0.55 | 0.97 (active) |
| CCc1cc(=O)oc2c(C)c(OCC(=O)c3ccc(OC)cc3)ccc12 | 0.804 ± 0.066 | 0.837 ± 0.039 | 1.06 ± 0.11 | 0.925 ± 0.062 | 1.45 ± 0.084 | 1.62 ± 0.14 | 1.01 (active) |
| NC[C@H]1CC[C@H](C(=O)O)CC1 | 0.939 ± 0.1 | 1.06 ± 0.073 | 0.958 ± 0.021 | 0.993 ± 0.14 | 1.01 ± 0.061 | 1.13 ± 0.11 | 0.999 (active) |
| CCCCSc1nnc2c(n1)OC(c1cccc(F)c1)Nc1ccc(Br)cc1-2 (centres undefined) | 1.07 ± 0.18 | 1.01 ± 0.078 | 0.951 ± 0.083 | 0.914 ± 0.036 | 1.24 ± 0.13 | 1.13 ± 0.12 | 1 (active) |
| Cc1cccc(C(C)C)c1NC(=O)c1ccccc1Br | 0.951 ± 0.16 | 0.956 ± 0.085 | 0.953 ± 0.074 | 0.988 ± 0.044 | 1.28 ± 0.23 | 1.14 ± 0.12 | 0.971 (active) |
| COc1ccc(S(=O)(=O)NCCn2nc(C(F)(F)F)cc2C2CC2)cc1 | 0.935 ± 0.077 | 1.09 ± 0.083 | 1.04 ± 0.029 | 0.996 ± 0.037 | 0.953 ± 0.096 | 0.834 ± 0.15 | 0.979 (active) |
| CC1Cc2ccccc2N1C(=O)C1CCCN1S(=O)(=O)c1ccc(Cl)cc1 (centres undefined) | 0.835 ± 0.043 | 0.905 ± 0.12 | 1.27 ± 0.25 | 1.01 ± 0.061 | 1.22 ± 0.18 | 1.47 ± 0.52 | 0.97 (active) |
| COc1cccc(CC(=O)N2CCC(Oc3ccc4ccccc4n3)C2)c1 (centres undefined) | 0.762 ± 0.04 | 1.18 ± 0.14 | 1 ± 0.077 | 0.938 ± 0.056 | 1.18 ± 0.14 | 1.24 ± 0.25 | 1 (active) |
